Each structure is given as a SMILES string.
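Note: KINOMEscan kinase panel screen.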

One test relates to PRP4. As to conditions: concentration: 1 μM,replicates: in singlicate; n = 1.
As for `Cn1ccc2ncnc(Oc3ccc(NC(=O)Nc4ccnc(C(F)(F)F)c4)c(Cl)c3)c21`, the “%Inh” value came to 14%.

With `Cc1ccc(CC(=O)N2CCc3cc(-c4cn(C)c5ncnc(N)c45)ccc32)cc1` [GSK2634758], the “%Inh” value amounted to 20%.

On to `CS(=O)(=O)c1cccc(CNc2nc(Nc3ccc4c(c3)[C@@H]3C[C@@H]4CNC3=O)ncc2C(F)(F)F)c1`, for which the “%Inh” value stood at 10%.

On to `CNC(=O)c1ccccc1Nc1nc(Nc2cccc(CS(C)(=O)=O)c2)ncc1C.O=CO` [GSK1520489], for which the “%Inh” value is recorded as 82%.

`Cn1ccc2ncnc(Oc3ccc(NC(=O)Nc4cccc(C(F)(F)F)c4)c(Cl)c3)c21`: the “%Inh” value worked out at 5%.

Turning to `CN1CCN(CCNc2nc3cc(Oc4ccc(NC(=O)Nc5cc(C(F)(F)F)ccc5F)cc4)ccc3[nH]2)CC1.Cl.Cl` [GW768504], the “%Inh” value worked out at 0%.

Regarding `O=C(NCC1CC1)c1ccc(-c2cc(C(=O)NC3CC3)ccc2F)cc1` [GW810445], the “%Inh” value is given as 16%.

For the compound `N#Cc1cccc(C(=O)NC2CCN(c3ccnc(Nc4ccc(F)cc4)n3)C2)c1` (centres unmarked) [GSK1379708], the “%Inh” value is listed as 29%.

Consider `FC(F)(F)c1cc(Br)cc(Nc2nccc(-c3cnn4ncccc34)n2)c1` [GW810578], for which the “%Inh” value is 0%.

Consider `Cc1ccn2nc(-c3ccc(F)cc3)c(-c3ccncc3)c2c1.Cl` [GW457859], for which the “%Inh” value is 28%.

`C[C@@H](Oc1cc(-n2cnc3cc(-c4cnn(C)c4)ccc32)sc1C(N)=O)c1ccccc1Cl` [GSK580432]: the “%Inh” value was 81%.

In the case of `Cn1ccc2ncnc(Oc3ccc(NC(=O)Nc4cncc(C(F)(F)F)c4)c(Cl)c3)c21`, the “%Inh” value is recorded as 6%.

With `CS(=O)(=O)Nc1ccc(-c2ccnc3[nH]ccc23)cc1` [GSK993273], the “%Inh” value was determined as 64%.

For `O=C(Nc1n[nH]c2cc(-c3ccco3)ccc12)C1CC1` [SB-737447], the “%Inh” value was 13%.

In the case of `OCCn1cc(-c2cnc3nnn(Cc4ccc5ncccc5c4)c3n2)cn1`, the “%Inh” value came to 0%.

As for `Cc1ccc(Nc2ccnc(Nc3ccc4c(c3)CS(=O)(=O)C4)n2)cc1O.Cl` [GW579362], the “%Inh” value came out at 84%.

Regarding `Cn1ccc2ncnc(Oc3ccc(NC(=O)Nc4cccc(C(F)(F)F)c4)c(F)c3)c21`, the “%Inh” value is 14%.

For `CCOC(=O)N1CCC(n2cnc(-c3ccc(F)cc3)c2-c2ccnc(N)n2)CC1` [SB-219952], the “%Inh” value is recorded as 0%.

For the compound `CCn1c(-c2nonc2N)nc2cncc(Br)c21` [SB-738004], the “%Inh” value came out at 27%.

Take `Cl.c1ccc(Oc2ccc(Nc3ccnc4cc(-c5ccc(CN6CCNCC6)o5)ccc34)cc2)nc1` [GW567142]: the “%Inh” value turned out to be 13%.

Consider `COc1cccc(C2=C(Nc3cccc(Cl)c3)C(=O)NC2=O)c1` [SB-341556], for which the “%Inh” value stood at 25%.

`CS(=O)c1ccc(-c2coc3ccc(-c4n[nH]c(=O)o4)cc23)cc1` (centres unmarked): the “%Inh” value came out at 14%.

As for `COC(=O)Nc1nc2cc(Oc3ccc(NC(=O)Nc4cc(C(F)(F)F)ccc4Cl)cc3)ccc2[nH]1.Cl` [GW697465], the “%Inh” value came to 43%.

With `Cn1cc(-c2cccc3c(N)c(C(N)=O)nnc23)cn1`, the “%Inh” value turned out to be 1%.

Turning to `C[C@@H]1CCN(C(=O)N2CCCC2)C[C@@H]1N(C)c1ncnc2[nH]ccc12`, the “%Inh” value amounted to 0%.

`Cc1ccc2c(-c3ccnc(Nc4ccc(C(F)(F)F)cc4)n3)cnn2n1` [GW819776]: the “%Inh” value was determined as 0%.

For the compound `C[C@@H](Oc1cc(-n2cnc3cc(-c4ccncc4)ccc32)sc1C(N)=O)c1ccccc1Cl` [GSK479719], the “%Inh” value is listed as 14%.

For `CCNCC(Cc1ccccc1)NC(=O)c1cc(Br)c(-c2ccnc3[nH]ccc23)s1.Cl.Cl` (centres unmarked) [GSK1383280], the “%Inh” value is reported as 6%.

As for `Cc1nnc(-c2ccc3occ(-c4ccc(S(C)=O)cc4)c3n2)o1` (centres unmarked), the “%Inh” value amounted to 16%.

For `COc1cc2nccc(Nc3ccc(Oc4ccccc4)cc3)c2cc1OC.Cl` [GI261656], the “%Inh” value is listed as 48%.

Take `COc1cccc(OC)c1C(=O)Nc1cccc(-c2nn3ccccc3c2-c2ccnc(Nc3cccc(F)c3)n2)c1` [GSK361065]: the “%Inh” value was found to be 0%.

In the case of `COc1cc(Nc2nccc(N3CCC(NC(=O)c4cccc(C#N)c4)C3)n2)cc(OC)c1OC` (centres unmarked) [GSK1379751], the “%Inh” value was 54%.

For `O=C(Nc1cccc(C(F)(F)F)c1)c1cccc(Oc2ccc3nccn3n2)c1`, the “%Inh” value is 8%.

`CC(C)c1nc(-c2cccc(NS(=O)(=O)c3ccccc3)c2)c(-c2ccnc(Nc3ccc4c(c3)CN(C)CC4)n2)s1` [GSK1649598]: the “%Inh” value is listed as 8%.

As to `CN1CCN(CCCNc2nccc(-c3c(-c4ccc(F)cc4)nn4cc(C(N)=O)ccc34)n2)CC1` [GW622475], the “%Inh” value was determined as 0%.

For the compound `CC(=O)c1c(-c2ccncc2)[nH]c(-c2ccncc2)c1C` [GW493036], the “%Inh” value worked out at 22%.

Regarding `COC(=O)c1cccc(NC(=O)NC2CCN(c3ccnc(NCc4ccc(F)cc4)n3)CC2)c1` [GSK1379860], the “%Inh” value worked out at 30%.

A further test has as its system T1, PYK2.
T1 construct: gene PTK2B
As to conditions: concentration: 1 μM,replicates: in singlicate; n = 1.
With `Cn1ccc2ncnc(Oc3ccc(NC(=O)Nc4ccnc(C(F)(F)F)c4)c(Cl)c3)c21`, the “%Inh” value amounted to 9%.

As for `Cc1ccc(CC(=O)N2CCc3cc(-c4cn(C)c5ncnc(N)c45)ccc32)cc1` [GSK2634758], the “%Inh” value stood at 0%.

Turning to `CS(=O)(=O)c1cccc(CNc2nc(Nc3ccc4c(c3)[C@@H]3C[C@@H]4CNC3=O)ncc2C(F)(F)F)c1`, the “%Inh” value worked out at 66%.

Turning to `CNC(=O)c1ccccc1Nc1nc(Nc2cccc(CS(C)(=O)=O)c2)ncc1C.O=CO` [GSK1520489], the “%Inh” value is recorded as 99.5%.

Regarding `Cn1ccc2ncnc(Oc3ccc(NC(=O)Nc4cccc(C(F)(F)F)c4)c(Cl)c3)c21`, the “%Inh” value was found to be 6%.

Turning to `CN1CCN(CCNc2nc3cc(Oc4ccc(NC(=O)Nc5cc(C(F)(F)F)ccc5F)cc4)ccc3[nH]2)CC1.Cl.Cl` [GW768504], the “%Inh” value was found to be 18%.

For the compound `O=C(NCC1CC1)c1ccc(-c2cc(C(=O)NC3CC3)ccc2F)cc1` [GW810445], the “%Inh” value is 0%.

As to `N#Cc1cccc(C(=O)NC2CCN(c3ccnc(Nc4ccc(F)cc4)n3)C2)c1` (centres unmarked) [GSK1379708], the “%Inh” value came to 3%.

Turning to `FC(F)(F)c1cc(Br)cc(Nc2nccc(-c3cnn4ncccc34)n2)c1` [GW810578], the “%Inh” value was 80%.

`Cc1ccn2nc(-c3ccc(F)cc3)c(-c3ccncc3)c2c1.Cl` [GW457859]: the “%Inh” value is on record as 0%.

For `C[C@@H](Oc1cc(-n2cnc3cc(-c4cnn(C)c4)ccc32)sc1C(N)=O)c1ccccc1Cl` [GSK580432], the “%Inh” value turned out to be 0%.

In the case of `Cn1ccc2ncnc(Oc3ccc(NC(=O)Nc4cncc(C(F)(F)F)c4)c(Cl)c3)c21`, the “%Inh” value is 2%.

As to `CS(=O)(=O)Nc1ccc(-c2ccnc3[nH]ccc23)cc1` [GSK993273], the “%Inh” value is recorded as 20%.

For `O=C(Nc1n[nH]c2cc(-c3ccco3)ccc12)C1CC1` [SB-737447], the “%Inh” value worked out at 23%.

Take `OCCn1cc(-c2cnc3nnn(Cc4ccc5ncccc5c4)c3n2)cn1`: the “%Inh” value was 0%.

As for `Cc1ccc(Nc2ccnc(Nc3ccc4c(c3)CS(=O)(=O)C4)n2)cc1O.Cl` [GW579362], the “%Inh” value was determined as 83%.

Regarding `Cn1ccc2ncnc(Oc3ccc(NC(=O)Nc4cccc(C(F)(F)F)c4)c(F)c3)c21`, the “%Inh” value stood at 11%.

For the compound `CCOC(=O)N1CCC(n2cnc(-c3ccc(F)cc3)c2-c2ccnc(N)n2)CC1` [SB-219952], the “%Inh” value was determined as 10%.

Regarding `CCn1c(-c2nonc2N)nc2cncc(Br)c21` [SB-738004], the “%Inh” value is 0%.

`Cl.c1ccc(Oc2ccc(Nc3ccnc4cc(-c5ccc(CN6CCNCC6)o5)ccc34)cc2)nc1` [GW567142]: the “%Inh” value was 0%.

Turning to `COc1cccc(C2=C(Nc3cccc(Cl)c3)C(=O)NC2=O)c1` [SB-341556], the “%Inh” value is recorded as 16%.

`CS(=O)c1ccc(-c2coc3ccc(-c4n[nH]c(=O)o4)cc23)cc1` (centres unmarked): the “%Inh” value was 4%.

For the compound `COC(=O)Nc1nc2cc(Oc3ccc(NC(=O)Nc4cc(C(F)(F)F)ccc4Cl)cc3)ccc2[nH]1.Cl` [GW697465], the “%Inh” value is 24%.

As to `Cn1cc(-c2cccc3c(N)c(C(N)=O)nnc23)cn1`, the “%Inh” value is 9%.

In the case of `C[C@@H]1CCN(C(=O)N2CCCC2)C[C@@H]1N(C)c1ncnc2[nH]ccc12`, the “%Inh” value turned out to be 0%.

For `Cc1ccc2c(-c3ccnc(Nc4ccc(C(F)(F)F)cc4)n3)cnn2n1` [GW819776], the “%Inh” value is given as 16%.

With `C[C@@H](Oc1cc(-n2cnc3cc(-c4ccncc4)ccc32)sc1C(N)=O)c1ccccc1Cl` [GSK479719], the “%Inh” value turned out to be 13%.

Consider `CCNCC(Cc1ccccc1)NC(=O)c1cc(Br)c(-c2ccnc3[nH]ccc23)s1.Cl.Cl` (centres unmarked) [GSK1383280], for which the “%Inh” value is recorded as 25%.

In the case of `Cc1nnc(-c2ccc3occ(-c4ccc(S(C)=O)cc4)c3n2)o1` (centres unmarked), the “%Inh” value stood at 2%.

With `COc1cc2nccc(Nc3ccc(Oc4ccccc4)cc3)c2cc1OC.Cl` [GI261656], the “%Inh” value is 0%.

For the compound `COc1cccc(OC)c1C(=O)Nc1cccc(-c2nn3ccccc3c2-c2ccnc(Nc3cccc(F)c3)n2)c1` [GSK361065], the “%Inh” value stood at 8%.

`COc1cc(Nc2nccc(N3CCC(NC(=O)c4cccc(C#N)c4)C3)n2)cc(OC)c1OC` (centres unmarked) [GSK1379751]: the “%Inh” value is listed as 0%.

Turning to `O=C(Nc1cccc(C(F)(F)F)c1)c1cccc(Oc2ccc3nccn3n2)c1`, the “%Inh” value is recorded as 0%.

Regarding `CC(C)c1nc(-c2cccc(NS(=O)(=O)c3ccccc3)c2)c(-c2ccnc(Nc3ccc4c(c3)CN(C)CC4)n2)s1` [GSK1649598], the “%Inh” value was determined as 48%.

Consider `CN1CCN(CCCNc2nccc(-c3c(-c4ccc(F)cc4)nn4cc(C(N)=O)ccc34)n2)CC1` [GW622475], for which the “%Inh” value is on record as 9%.

Consider `CC(=O)c1c(-c2ccncc2)[nH]c(-c2ccncc2)c1C` [GW493036], for which the “%Inh” value turned out to be 0%.

For the compound `COC(=O)c1cccc(NC(=O)NC2CCN(c3ccnc(NCc4ccc(F)cc4)n3)CC2)c1` [GSK1379860], the “%Inh” value is on record as 9%.

The values above are taken from publication PMC5540273 (PLoS ONE, 2017).
